Here are results for seven molecules from PubChem BioAssay (EPA / NIEHS).

Common to all, as to conditions: mRNA level, 48 h; actives raise or lower the signal
Read-out in test [1]: HGF (gene 3082)
Briefly: LTEA_HepaRG_HGF: Life Technologies and Expression Analysis (LTEA) Assay for Hepatocyte Growth Facto (HGF) using HepaRG (AID 2283505). In outline: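 Read-out is HGF transcript level by qRT-PCR, normalized to three housekeeping genes, fitted bidirectionally against 0.5% DMSO vehicle. Human HepaRG cells received test chemicals for 48 h at up to 100 uM.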

Read-out in test [2]: Insulin Like Growth Factor 1 (IGF1), IGF1 (gene 3479)
Briefly: LTEA_HepaRG_IGF1: Life Technologies and Expression Analysis (LTEA) Assay for Insulin Like Growth Factor 1 (IGF1) using HepaRG (AID 2283506). In a few lines:
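Cells are thawed, plated and cultured 48 h, then exposed in duplicate to chemical (highest 100 uM, half-log steps, 0.5% DMSO) for another 48 h. Total RNA is analysed by Fluidigm qRT-PCR for IGF1 expression relative to vehicle.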

Read-out in test [3]: Intercellular Adhesion Molecule 1 (ICAM1), ICAM1 (gene 3383)
As to the kind of experiment: LTEA_HepaRG_ICAM1: Life Technologies and Expression Analysis (LTEA) Assay for Intercellular Adhesion Molecule 1 (ICAM1) using HepaRG (AID 2283507). In outline:
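Readout is qRT-PCR mRNA level, normalized to three housekeeping genes and fitted bidirectionally against 0.5% DMSO vehicle. Human HepaRG cultures received compound for 48 h, top concentration 100 uM with half-log dilutions.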

Read-out in test [4]: Insulin-like growth factor-binding protein 1 (IGFBP1), IGFBP1 (gene 3484)
As to the kind of experiment: LTEA_HepaRG_IGFBP1: Life Technologies and Expression Analysis (LTEA) Assay for Insulin-like growth factor-binding protein 1 (IGFBP1) using HepaRG (AID 2283508). In a few lines:
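Thawed HepaRG cells are plated for 48 h, switched to serum-free induction medium, then dosed in duplicate for another 48 h (100 uM top, half-log steps). Lysates in RLT go to qRT-PCR, and gain or loss of signal is fitted relative to vehicle.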

Read-out in test [5]: Interleukin 6 (IL6), IL6 (gene 3569)
As to the kind of experiment: LTEA_HepaRG_IL6: Life Technologies and Expression Analysis (LTEA) Assay for Interleukin 6 (IL6) using HepaRG (AID 2283509). In a few lines:
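Changes in IL6 mRNA, up or down relative to 0.5% DMSO controls, were derived from concentration-response curves in human HepaRG cells treated for 48 h at up to 100 uM, with ACTB, GAPDH and POLR2A as normalizers.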

Read-out in test [6]: Interleukin 6 Receptor (IL6R), IL6R (gene 3570)
Briefly: LTEA_HepaRG_IL6R: Life Technologies and Expression Analysis (LTEA) Assay for Interleukin 6 Receptor (IL6R) using HepaRG (AID 2283510).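 For AC50: TaqMan qRT-PCR signal normalized to ACTB GAPDH and POLR2A housekeeping genes.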 In a few lines:
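Cells were thawed, plated and cultured 48 h, then medium was changed to serum-free induction medium. Chemicals were added in duplicate (100 uM top, half-log steps, 0.5% DMSO) for 48 h. Lysates were analyzed by qRT-PCR for IL6R expression.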

Read-out in test [7]: Potassium channel subfamily K member 1 (KCNK1), KCNK1 (gene 3775)
Briefly: LTEA_HepaRG_KCNK1: Life Technologies and Expression Analysis (LTEA) Assay for Potassium channel subfamily K member 1 (KCNK1) using HepaRG (AID 2283511). In a few lines: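 Human HepaRG cultures receive test chemicals for 48 h in 0.5% DMSO, top concentration 100 uM with half-log dilutions. Induction or suppression of KCNK1 mRNA relative to DMSO is derived by bidirectional fitting of qRT-PCR data.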

Read-out in test [8]: Keratin 19 (KRT19), KRT19 (gene 3880)
Briefly: LTEA_HepaRG_KRT19: Life Technologies and Expression Analysis (LTEA) Assay for Keratin 19 (KRT19) using HepaRG (AID 2283512). In outline:
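KRT19 transcript levels, measured by Fluidigm qRT-PCR against three housekeeping genes, are fitted for gain or loss of signal relative to DMSO. Human HepaRG cells receive test chemicals (top 100 uM, half-log steps, 0.5% DMSO) for 48 hours.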

Read-out in test [9]: JUN Transcription Factor, JUN (gene 3725)
As to the kind of experiment: LTEA_HepaRG_JUN: Life Technologies and Expression Analysis (LTEA) Assay for JUN Transcription Factor using HepaRG (AID 2283513). In a few lines: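 Read-out is JUN transcript level by TaqMan qRT-PCR, normalized to ACTB, GAPDH and POLR2A, after 48 h chemical treatment of HepaRG cells. Concentration-response spanned eight half-log points up to 100 uM in 0.5% DMSO.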

Read-out in test [10]: Lipase C (LIPC), LIPC (gene 3990)
Briefly: LTEA_HepaRG_LIPC: Life Technologies and Expression Analysis (LTEA) Assay for Lipase C (LIPC) using HepaRG (AID 2283514). In a few lines:
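In this multiplexed gene-expression screen, human HepaRG cultures received test chemicals for 48 h across eight concentrations with 100 uM highest, in duplicate. Values reflect LIPC mRNA induction or suppression versus DMSO vehicle, from normalized qRT-PCR.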

Read-out in test [11]: Lipoprotein lipase (LPL), LPL (gene 4023)
Briefly: LTEA_HepaRG_LPL: Life Technologies and Expression Analysis (LTEA) Assay for Lipoprotein lipase (LPL) using HepaRG (AID 2283515). In a few lines:
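Concentration-response testing used half-log steps from 100 uM in 0.5% DMSO on human HepaRG cells, 48 h, duplicate wells. Phenobarbital 1 mM served as induction control; LPL mRNA was normalized to ACTB, GAPDH, POLR2A.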

Read-out in test [12]: MicroRNA 122 (MIR122), gene 406906
Briefly: LTEA_HepaRG_MIR122: Life Technologies and Expression Analysis (LTEA) Assay for MicroRNA 122 (MIR122) using HepaRG (AID 2283516). Note: the transcript read is the microRNA miR-122. In a few lines:
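Human liver HepaRG cultures receive test chemicals for 48 h at eight half-log concentrations from 100 uM. Expression is quantified by qRT-PCR with ACTB/GAPDH/POLR2A normalization and fitted bidirectionally against 0.5% DMSO.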

Read-out in test [13]: matrix metalloproteinase-10 (MMP10), MMP10 (gene 4319)
Briefly: LTEA_HepaRG_MMP10: Life Technologies and Expression Analysis (LTEA) Assay for matrix metalloproteinase-10 (MMP10) using HepaRG (AID 2283517). In a few lines: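 In differentiated HepaRG cultures kept in 0.5% DMSO, test chemicals act for 48 h over an eight-point range with a top dose of 100 uM. Expression is then quantified by TaqMan RT-PCR against ACTB, GAPDH and POLR2A.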

Read-out in test [14]: MYC, MYC (gene 4609)
As to the kind of experiment: LTEA_HepaRG_MYC: Life Technologies and Expression Analysis (LTEA) Assay for MYC using HepaRG (AID 2283518). In outline:
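HepaRG, ~100,000 cells/well, collagen I; 48 h plating; serum-free induction medium; 48 h dosing, duplicate, 100 uM top, half-log, 0.5% DMSO; total RNA → qRT-PCR MYC; gain/loss fit vs DMSO.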

Read-out in test [15]: matrix metalloproteinase-3 (MMP3), MMP3 (gene 4314)
As to the kind of experiment: LTEA_HepaRG_MMP3: Life Technologies and Expression Analysis (LTEA) Assay for matrix metalloproteinase-3 (MMP3) using HepaRG (AID 2283519). In a few lines:
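Human liver HepaRG cultures received chemicals (top concentration 100 uM, 0.5% DMSO) for 48 h in duplicate. MMP3 mRNA induction or loss was then assessed via TaqMan qRT-PCR with housekeeping-gene normalisation.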

Read-out in test [16]: Paternally Expressed 10 (PEG10), PEG10 (gene 23089)
Briefly: LTEA_HepaRG_PEG10: Life Technologies and Expression Analysis (LTEA) Assay for Paternally Expressed 10 (PEG10) using HepaRG (AID 2283520).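 For AC50: PEG10 transcript by qRT-PCR normalised to ACTB GAPDH and POLR2A.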 In a few lines:
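Human HepaRG cultures are dosed for 48 h across an eight-point half-log series starting at 100 uM, with 0.5% DMSO as vehicle and baseline. Gain or loss of PEG10 transcript is measured by qRT-PCR and fitted in both directions.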

Read-out in test [17]: Nuclear factor NF-kappa-B p105 subunit (Homo sapiens) (UniProt P19838)
Briefly: LTEA_HepaRG_NFKB1: Life Technologies and Expression Analysis (LTEA) Assay for Nuclear Factor Kappa B Subunit 1 (NFKB1) using HepaRG (AID 2283521).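 Note: TaqMan qRT-PCR transcript normalised to ACTB GAPDH and POLR2A housekeeping genes.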 In outline: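 Differentiated human HepaRG cells were exposed for 48 h in serum-free induction medium to eight concentrations (top 100 uM, half-log steps, 0.5% DMSO), in duplicate. NFKB1 mRNA was measured by TaqMan qRT-PCR, normalized to ACTB/GAPDH/POLR2A, and fitted bidirectionally against DMSO.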

Read-out in test [18]: Protein phosphatase 2A (PPP2R4), PTPA (gene 5524)
As to the kind of experiment: LTEA_HepaRG_PPP2R4: Life Technologies and Expression Analysis (LTEA) Assay for Protein phosphatase 2A (PPP2R4) using HepaRG (AID 2283522). In a few lines:
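Cells were plated, cultured 48 h, switched to serum-free induction medium, then dosed for 48 h (8 points, max 100 uM, 0.5% DMSO). RNA was isolated and PPP2R4 expression measured by TaqMan qRT-PCR.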

Read-out in test [19]: Phosphatase and tensin (PTEN), PTEN (gene 5728)
As to the kind of experiment: LTEA_HepaRG_PTEN: Life Technologies and Expression Analysis (LTEA) Assay for Phosphatase and tensin (PTEN) using HepaRG (AID 2283523). In outline:
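Expression of PTEN is quantified in the human liver line HepaRG following two days of dosing (top concentration 100 uM, half-log dilutions, 0.5% DMSO). Values derive from bidirectional curve fitting relative to DMSO controls.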

Read-out in test [20]: solute carrier (SLC22A1), SLC22A1 (gene 6580)
Briefly: LTEA_HepaRG_SLC22A1: Life Technologies and Expression Analysis (LTEA) Assay for solute carrier (SLC22A1) using HepaRG (AID 2283524). In outline: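 Transcript induction or suppression of SLC22A1 in human HepaRG cultures is scored after 48 h chemical treatment, with DMSO (0.5%) as baseline for bidirectional fitting. Concentrations span eight half-log points topping at 100 uM.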

Active and inactive are the calls of the source. Rule for the calls: active = hit-call score of the fitted dose curve at least 0.9, where 1 is the maximum; inactive = score below 0.9.

Sequence of Nuclear factor NF-kappa-B p105 subunit (Homo sapiens) (P19838 whole entry, looked up): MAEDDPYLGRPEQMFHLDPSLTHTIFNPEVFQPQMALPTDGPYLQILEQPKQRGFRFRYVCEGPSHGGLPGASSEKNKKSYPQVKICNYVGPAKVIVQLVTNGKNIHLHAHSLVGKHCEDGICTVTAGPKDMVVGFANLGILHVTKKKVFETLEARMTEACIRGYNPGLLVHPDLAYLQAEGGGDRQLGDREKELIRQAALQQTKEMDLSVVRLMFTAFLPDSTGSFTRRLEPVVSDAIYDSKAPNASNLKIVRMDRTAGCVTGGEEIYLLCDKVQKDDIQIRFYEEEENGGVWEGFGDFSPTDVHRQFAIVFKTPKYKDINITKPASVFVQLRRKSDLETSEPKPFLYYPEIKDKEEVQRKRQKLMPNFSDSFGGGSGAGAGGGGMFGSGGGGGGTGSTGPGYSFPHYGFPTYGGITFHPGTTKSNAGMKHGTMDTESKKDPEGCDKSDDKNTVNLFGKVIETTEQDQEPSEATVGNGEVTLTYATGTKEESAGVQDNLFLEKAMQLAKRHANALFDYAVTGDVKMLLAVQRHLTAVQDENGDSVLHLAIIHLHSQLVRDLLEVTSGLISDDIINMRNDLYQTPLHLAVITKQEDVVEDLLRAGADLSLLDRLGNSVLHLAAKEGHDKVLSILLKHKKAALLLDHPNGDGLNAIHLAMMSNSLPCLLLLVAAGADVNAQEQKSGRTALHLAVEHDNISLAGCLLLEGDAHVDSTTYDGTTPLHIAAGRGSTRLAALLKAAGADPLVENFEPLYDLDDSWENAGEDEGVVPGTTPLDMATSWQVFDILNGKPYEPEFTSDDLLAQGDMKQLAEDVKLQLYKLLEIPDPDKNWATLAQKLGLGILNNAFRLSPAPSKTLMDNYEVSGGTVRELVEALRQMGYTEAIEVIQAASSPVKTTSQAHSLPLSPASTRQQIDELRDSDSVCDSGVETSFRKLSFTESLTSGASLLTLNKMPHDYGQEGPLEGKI

Take `Clc1ccc(Cl)cc1`: the molecule was called inactive in test [1], in [2], in test [3], in [4], in test [5] and in test [6]. Besides, the result in test [7], in [8], in test [9], in test [10], in [11] and in [12] was inactive. The outcome in test [13], in test [14], in [15], in test [16], in test [17] and in test [18] was inactive. The result in test [19] and in test [20] was inactive.

Regarding `CN(C)c1nc(=O)n(C2CCCCC2)c(=O)n1C`, the result in [1], in test [2], in test [4], in test [5], in test [6] and in test [7] was inactive. The outcome in test [8], in [9], in [11], in test [12], in [13] and in test [14] was inactive. Further, the molecule was called inactive in test [15], in [16], in [18], in test [19] and in [20]. The figures for the AC50 in test [3] and in [10] were 5.44 µM (active) and 12 µM (active), respectively.

On to `Nc1ccc(-c2ccc(N)cc2)cc1`, for which the call in test [1], in test [2], in test [3], in test [4], in [5] and in test [6] was inactive. Besides, the molecule was called inactive in [8], in test [9], in test [10], in [11], in test [12] and in [13]. The call in [14], in [15], in [18], in test [19] and in [20] was inactive. For the same molecule, the AC50 in [16] was 2.2 µM (active).

Consider `C[C@]12CCC(=O)C=C1CC[C@@H]1[C@@H]2CC[C@@]2(C)[C@H]1CC[C@]2(C)O`, for which the outcome in test [1], in test [3], in test [4], in test [5], in test [6] and in test [7] was inactive. Moreover, the molecule was classed as inactive in test [8], in test [11], in [13], in test [14], in [18] and in test [19]. Moreover, the AC50 in [2] is 11.3 µM (active); in [10], 81.7 µM (active); in test [12], 45.8 µM (active); in test [15], 0.948 µM (active); in test [16] it was 2.07 µM (active); in test [20], 45.8 µM (active).

As to `CC(c1ccc(O)cc1)(c1ccc(O)cc1)c1ccc(O)cc1`, the AC50 in [1] is 25.1 µM (active); in [2] it was 92 µM (active); in [3], 33.4 µM (active); in [4] it was 18.8 µM (active); in [5], 80.8 µM (active); in test [6] it was 72.7 µM (active). Besides, the half-maximal activity concentration (AC50) in [8] is 50 µM (active); in test [11], 68.6 µM (active); in test [12] it was 77.9 µM (active); in test [13], 50 µM (active); in test [14], 94.2 µM (active); in test [18] it was 69.7 µM (active). The half-maximal activity concentration (AC50) was 74.3 µM (active) in test [19] and 41.4 µM (active) in test [20]. Also, the result in [10], in test [15] and in [17] was inactive.

Take `Cc1ccccc1O`: the result in test [1], in [2], in test [3], in test [4], in test [5] and in test [6] was inactive. For the same molecule, the outcome in test [7], in test [8], in test [10], in test [11], in test [12] and in [13] was inactive. Moreover, the molecule was classed as inactive in test [14], in test [15], in test [16], in test [17], in [18] and in test [19]. Also, the outcome in [20] was inactive.

For the molecule `Cc1cc2c3c(c1)C(c1ccccc1)=N[C@@H](NC(=O)c1ccncc1)C(=O)N3CC2`, the call in [1], in [3], in test [4], in test [5], in test [6] and in test [8] was inactive. Further, the molecule was called inactive in test [12], in [13], in test [14], in test [15], in test [16] and in test [18]. Further, the call in test [19] was inactive. Moreover, the AC50 in test [2] is 39.3 µM (active); in test [10], 34.9 µM (active); in test [11] it was 21.1 µM (active); in [20], 50 µM (active).

A word on the AC50: it is the concentration at which the activity in the assay is half-maximal.
